This is a sample that favours compounds with a hit; in the whole collection about 19% have one here.
HT1080 IDH1KD tx = qHTS for induction of synthetic lethality in tumor cells producing 2HG: qHTS for the HT-1080-IDH1KD cell line | Potency, µM (titrated, usually from 46.1 µM), for inactives: at the highest dose activity, negative = toxicity, actives largely listed as cytotoxic | HT-1080 IDH1 knockdown viability, ATP luminescence, 48 h | hit rate 2% among 360,000 | AID 686971, 2013;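 also: 0% = DMSO wells and -100% = cell-free medium wells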
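Assay cells: HT-1080 with IDH1 knockdown, 750 per well, RPMI/5% FBS. Exposure: 48 h at 37 °C following 2 h pre-incubation. Read: CellTiter-Glo luminescence; fitted concentration-response, curve class assigned.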
HT1080-NT tox = qHTS for induction of synthetic lethality in tumor cells producing 2HG: qHTS for the HT-1080-NT fibrosarcoma cell line | hit rate 1.6% among 360,000 | AID 686970, 2013 | HT-1080-NT fibrosarcoma viability, CellTiter-Glo ATP luminescence, 48 h | Potency, µM (series often up to 46.1 µM), for inactives: top-dose activity, negative = less viability, usual class: cytotoxic;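 also: NT is the 2HG producing partner of a matched IDH1 knockdown line; 0% = DMSO-treated cells and -100% = media-only wells without cells; nearly all actives have a fitted effect of over 55% in size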
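Toxicity toward the 2HG-producing NT line was scored as %Activity, normalised to DMSO and no-cell wells, from CellTiter-Glo luminescence after 48 hours' treatment.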
KB-3-1 tox = qHTS assay for MDR1-selective chemotherapeutics: Primary screen using the parental adenocarcinoma cell KB-3-1; KB-3-1 viability, CellTiter-Glo ATP luminescence, 72 h; Potency, µM (highest dose often 46.1 µM), actives largely listed as cytotoxic; hit rate 1.4% among 400,000; AID 1347075, 2019; also: nearly all actives have a fitted effect of over 60% in size
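Cytotoxicity in the drug-sensitive parental line KB-3-1 was scored as loss of CellTiter-Glo luminescence following 72 h incubation with compound. Values come from curve fitting of normalized concentration-response data.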
KB-V1 cytotox = qHTS assay for MDR1-selective chemotherapeutics: Primary screen using the drug-selected MDR subline cells KB-V1 | KB-V1 MDR cells viability, CellTiter-Glo, 72 h | Potency, µM (top dose mostly 46.1 µM), usual class: cytotoxic | hit rate 3.4% among 400,000; also: nearly all actives have a fitted effect of over 60% in size
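Readout: CellTiter-Glo luminescence, 10 min after addition. Cells: KB-V1 MDR subline, 72 h at 37 degrees C with compound. Analysis: corrected, normalized data fitted to concentration-effect curves.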
TDP1 cell noCPT = qHTS for Inhibitors of human tyrosyl-DNA phosphodiesterase 1 (TDP1): qHTS in cells in absence of CPT; hit rate 15% among 420,000; Potency, µM (top dose mostly 46.2 µM), for the others: at the highest dose activity change, negative = growth inhibition, most hits filed as inhibitors; DT40 Tdp1-/- hTDP1 cells, no CPT, ATP luminescence, 48 h; also: nearly all actives have a fitted effect of over 55% in size
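Growth of hTDP1-complemented DT40 Tdp1-knockout cells is measured by ATP luminescence after at least 48 hr compound exposure at 37 °C, with DMSO substituting for the 20 nM CPT used in the parallel screen.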
DT40 TDP1 CPT = qHTS for Inhibitors of human tyrosyl-DNA phosphodiesterase 1 (TDP1): qHTS in cells in presence of CPT; AID 686979, 2013; Potency, µM (highest dose often 46.2 µM), for inactives: at the top dose activity change, negative = growth inhibition, hits mostly inhibitors; hit rate 12% among 420,000; chicken DT40 Tdp1-/-;hTDP1 cells + 20 nM CPT, ATP luminescence, 48 h; also: nearly all actives have a fitted effect of over 55% in size
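Cell growth measured by CellTiter-Glo luminescence after a minimum 48 h, 37 C compound exposure with 20 nM CPT in Tdp1-knockout DT40 cells stably expressing hTDP1, seeded 400/well; qHTS titration format.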
Numbers without * were called inactive; i = inactive; ? = inconclusive; · = no result shown; ! = not active in a repeat; [ ] = dose if it differs, or a comment. Calls follow the shape of the dose curve; as a rule, active = well fitted curve in the direction sought with a large enough effect; inconclusive = small, poorly fitted or top-dose-only effect, or another doubt; inactive = no such curve, though single readings can be large; an effect the other way counts as inactive or inconclusive. Unless noted, % is scaled to controls: 0 for no effect and ±100 for the full control effect; potency is read from the fitted curve at half-maximal effect.

SMILES	HT1080 IDH1KD tx	HT1080-NT tox	KB-3-1 tox	KB-V1 cytotox	TDP1 cell noCPT	DT40 TDP1 CPT
O=C(Oc1ccccc1)N1CCC2(CCCN(c3ccncc3)C2)CC1	·	·	·	·	15µM*	21µM*
C=CCc1cccc(/C=N/NC(=O)c2ccccc2OC)c1O	16µM*	?	i	i	?	?
CCCCn1nnnc1C(c1ccccc1)N1CCN(c2ncccc2C(F)(F)F)CC1 (centres undefined)	?	?	?	?	18µM*	?
COC(=O)N1CCC[C@@]2(CCN(C(=O)Nc3cccc(F)c3)C2)C1	·	·	·	·	-3%	-5%
Cc1nc(N)nc(N)c1/C=C/C(C)(C)c1ccc(Cl)cc1	0.0082µM*	0.029µM*	?	?	0.033µM*	?
CCOc1ccccc1N1CCN(C(=O)CCCc2nc3ccccc3s2)CC1	1%	0%	i	i	16µM*	?
C=CC1=C(C(=O)O)N2C(=O)[C@@H](NC(=O)/C(=N/OCC(=O)O)c3csc(N)n3)[C@H]2SC1 (stereo in doubt)	·	·	·	·	-1%[21.1 µM]	-10%[21.1 µM]
Cc1cc(F)ccc1-c1cc(C(=O)NCc2ccc(C(F)(F)F)cc2)[nH]n1	?	?	i	i	-26%	?
CCCOc1ccc(C(=O)Nc2ccc(NC(=O)c3ccccc3)c(C)c2)cc1	·	·	i	i	16µM*	?
CC(C)CNC(=O)c1nn(Cc2ccccc2)c(=O)c2ccccc12	-12%	8%	i	i	-20%	?
CN(C)c1oc(-c2ccccc2Cl)nc1S(=O)(=O)c1ccccc1	-5%	11%	i	i	21µM*	?
CCNC(=O)COC(=O)c1cc(C)n(-c2ccccc2)c1C	0%	13%	i	i	-24%	-28%
CC(=O)N1CCc2nc3sc(C(=O)Nc4ccc(Cl)cc4F)c(N)c3c(C(F)(F)F)c2C1	·	·	i	i	·	·
Cc1cc(C)c2c(CC(=O)Nc3c(C(=O)Nc4ccc(Cl)cc4)oc4ccccc34)coc2c1	·	·	i	i	?	?
CC(C)CC(NC(=O)C1CCC(C)CC1)C(=O)N1CCN(c2ccccn2)CC1 (centres undefined)	0%	-8%	i	i	23µM*	16µM*
CN(C)C(=O)N1CCN(c2nc(-c3ccccc3)cs2)CC1	-11%	-3%	i	?	?	?
COc1ccccc1CN1CCN(S(=O)(=O)c2ccc(C)cc2)CC1	-7%	2%	i	i	3%	4%
CCn1c(C)cc(O)c(C(=O)Nc2cccc(Cl)c2)c1=O	0%	-1%	i	i	3.7µM*	?
COc1ccc2oc(C(=O)NCCc3ccccc3)c(C)c2c1	-2%	4%	i	i	?	0%
COc1ccccc1CCNC(=O)Cn1c(=O)oc2ccccc21	9%	16%	i	i	?	21µM*
Cc1ccc(-c2noc(C3CCCN(C(=O)c4ccccc4Br)C3)n2)cc1 (centres undefined)	?	-28%	?	18µM*	21µM*	?
Cn1cc(C(=O)c2ccc(Cl)cc2)cc1-c1nc2ccccc2n1C	?	?	i	13µM*	18µM*	13µM*
CCc1ccc(C(C#N)=CC=Cc2ccccc2)cc1	?	-28%	?	?	21µM*	?
Cc1ccc(OCCC(=O)OCC(=O)N2CCN(S(=O)(=O)c3ccc(Cl)cc3)CC2)cc1	-2%	5%	i	i	?	?
CN(c1ccc(F)cc1)S(=O)(=O)c1ccc(Cl)c(C(=O)Nc2ccc3c(c2)CCC3)c1	-9%	3%	i	i	3.7µM*	5.2µM*
SMILES	HT1080 IDH1KD tx	HT1080-NT tox	KB-3-1 tox	KB-V1 cytotox	TDP1 cell noCPT	DT40 TDP1 CPT
COc1ccccc1NC(=O)Cc1nc(=O)[nH]c(=O)[nH]1	2%	1%	i	i	0%	9%
CC(=O)c1cccc(NC(=O)c2ccc([N+](=O)[O-])o2)c1	?	15µM*	?	16µM*	15µM*	8.2µM*
O=C(c1cccs1)n1nc(-c2ccccc2)nc1NCc1ccco1	7%	8%	i	i	?	21µM*
COC(=O)C[C@H]1C[C@H]2c3cc(NC(=O)Nc4ccc(C(F)(F)F)cc4)ccc3O[C@H]2[C@@H](CO)O1	-8%	-9%	i	i	26µM*	?
Fc1ccc(N2CCN(Cc3nnc(-c4ccccc4Cl)o3)CC2)cc1	·	·	i	i	-20%	0%
O=C(CCSCc1ccc(Cl)cc1)NCc1ccco1	11%	9%	i	i	-3%	-2%
COc1cc(/C=N/N=C2/C(=O)Nc3ccccc32)ccc1O	-25%	-24%	i	i	-30%	-21%
Cc1csc2nc(COC(=O)COc3ccccc3F)cc(=O)n12	·	·	i	i	-2%	0%
C#C[C@]1(O)CC[C@H]2[C@@H]3CCc4cc(OC5CCCC5)ccc4[C@H]3CC[C@@]21C	21µM*	16µM*	?	i	8.2µM*	13µM*
Cc1ccc2c(c1)-c1c(ssc1=S)C(C)(C)N2C(=O)c1ccco1	?	?	i	i	16µM*	?
CCc1ccccc1NC(=O)c1ccc2c(c1)N(Cc1cccc(Cl)c1)C(=O)c1ccccc1S2(=O)=O	·	·	i	i	·	·
O=C(CCNC(=O)c1ccccc1Cl)NNC(=O)c1ccccc1O	-13%	-6%	i	?	?	?
c1csc(C2Nc3cccc4cccc(c34)N2)c1	-11%	-6%	i	i	?	16µM*
O=C1c2cccc3cccc(c23)C(=O)N1/N=C/c1ccc(O)cc1O	4%	-4%	i	i	-25%	-1%
CCCCn1nnnc1C(c1ccccc1)N1CCN(c2ccc(C(F)(F)F)cc2[N+](=O)[O-])CC1 (centres undefined)	0%	0%	i	?	18µM*	?
Cc1ccc(Cl)cc1NC(=O)C1CCCN(S(=O)(=O)c2cccc3cccnc23)C1 (centres undefined)	·	·	i	i	?	?
CCOc1ccc(CCNC(=O)CCSCc2ccc(Cl)cc2)cc1OCC	·	·	·	·	23µM*	?
CC(=O)Nc1ccc(C(=O)Nc2ccc(S(=O)(=O)N3CCCCC3)cc2)cc1	-19%	7%	i	i	-24%	-29%

Compound activity: PubChem BioAssay, National Center for Advancing Translational Sciences (NCATS)
